Data on one compound can be found in ChEMBL document CHEMBL1961873, “Compounds: GSK PKIS; Assays: Nanosyn kinase panel” (2012).

Test [1] concerns the target Sphingosine kinase 1 (Homo sapiens) (UniProt Q9NYA1). As to conditions: at 1 µM.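 Further: mean SPHK1 inhibition value reported from the GSK PKIS kinase panel screen.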
Test [2] addresses T1, Sphingosine kinase 2 (Homo sapiens) (UniProt Q9NRA0).
T1 sequence (whole entry): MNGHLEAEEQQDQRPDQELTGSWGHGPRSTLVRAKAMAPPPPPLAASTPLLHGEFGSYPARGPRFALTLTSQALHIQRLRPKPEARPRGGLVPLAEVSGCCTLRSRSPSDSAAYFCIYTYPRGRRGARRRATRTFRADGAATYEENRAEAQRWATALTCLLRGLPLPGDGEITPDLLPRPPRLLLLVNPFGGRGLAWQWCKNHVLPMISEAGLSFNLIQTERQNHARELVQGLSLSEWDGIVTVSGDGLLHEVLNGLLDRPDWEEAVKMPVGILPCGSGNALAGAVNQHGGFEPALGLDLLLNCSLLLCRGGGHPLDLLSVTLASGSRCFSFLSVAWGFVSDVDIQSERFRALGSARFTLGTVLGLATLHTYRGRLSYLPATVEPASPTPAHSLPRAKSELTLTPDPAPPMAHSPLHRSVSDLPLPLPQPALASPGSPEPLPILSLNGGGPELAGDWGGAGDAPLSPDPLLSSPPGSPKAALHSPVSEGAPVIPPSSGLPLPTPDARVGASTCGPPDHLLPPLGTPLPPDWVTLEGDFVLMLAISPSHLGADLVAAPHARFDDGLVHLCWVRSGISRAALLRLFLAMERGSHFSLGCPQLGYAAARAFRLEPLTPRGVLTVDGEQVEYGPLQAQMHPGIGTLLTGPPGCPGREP
As to conditions: at 0.1 µM.

For test [3], the target named is T1, Sphingosine kinase 2 (Homo sapiens). To be noted: at 1 µM.
Test [4] addresses Casein kinase II subunit alpha (Homo sapiens) (UniProt P68400). To be noted: at 0.1 µM.
Test [5] has the same target. As to conditions: at 1 µM.
Test [6] addresses T2, Inhibitor of nuclear factor kappa-B kinase subunit alpha (Homo sapiens) (UniProt O15111).
T2 sequence (whole entry): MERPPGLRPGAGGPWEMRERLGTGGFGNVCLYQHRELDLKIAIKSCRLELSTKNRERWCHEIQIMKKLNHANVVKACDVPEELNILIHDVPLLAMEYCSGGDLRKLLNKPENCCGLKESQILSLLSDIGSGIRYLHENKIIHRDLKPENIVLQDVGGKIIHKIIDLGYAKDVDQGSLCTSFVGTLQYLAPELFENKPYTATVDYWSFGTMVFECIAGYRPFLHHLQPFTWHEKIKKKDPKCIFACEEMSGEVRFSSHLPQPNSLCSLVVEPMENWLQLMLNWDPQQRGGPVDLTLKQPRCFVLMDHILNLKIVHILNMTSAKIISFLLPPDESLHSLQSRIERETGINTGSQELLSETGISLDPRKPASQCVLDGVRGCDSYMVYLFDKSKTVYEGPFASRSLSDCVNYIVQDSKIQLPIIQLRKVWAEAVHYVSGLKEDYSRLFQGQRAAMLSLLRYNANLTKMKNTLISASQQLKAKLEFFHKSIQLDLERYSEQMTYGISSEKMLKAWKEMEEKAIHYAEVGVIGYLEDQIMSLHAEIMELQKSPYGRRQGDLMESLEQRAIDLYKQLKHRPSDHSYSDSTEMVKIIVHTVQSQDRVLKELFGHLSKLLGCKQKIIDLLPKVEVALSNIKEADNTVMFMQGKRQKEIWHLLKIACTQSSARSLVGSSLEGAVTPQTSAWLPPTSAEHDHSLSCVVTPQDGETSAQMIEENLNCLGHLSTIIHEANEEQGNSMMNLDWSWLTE
To be noted: at 0.1 µM.

Test [7] addresses T2, Inhibitor of nuclear factor kappa-B kinase subunit alpha (Homo sapiens). As to conditions: at 1 µM.
The target in test [8] is T3, Inhibitor of nuclear factor kappa-B kinase subunit beta (Homo sapiens) (UniProt O14920).
T3 sequence (whole entry): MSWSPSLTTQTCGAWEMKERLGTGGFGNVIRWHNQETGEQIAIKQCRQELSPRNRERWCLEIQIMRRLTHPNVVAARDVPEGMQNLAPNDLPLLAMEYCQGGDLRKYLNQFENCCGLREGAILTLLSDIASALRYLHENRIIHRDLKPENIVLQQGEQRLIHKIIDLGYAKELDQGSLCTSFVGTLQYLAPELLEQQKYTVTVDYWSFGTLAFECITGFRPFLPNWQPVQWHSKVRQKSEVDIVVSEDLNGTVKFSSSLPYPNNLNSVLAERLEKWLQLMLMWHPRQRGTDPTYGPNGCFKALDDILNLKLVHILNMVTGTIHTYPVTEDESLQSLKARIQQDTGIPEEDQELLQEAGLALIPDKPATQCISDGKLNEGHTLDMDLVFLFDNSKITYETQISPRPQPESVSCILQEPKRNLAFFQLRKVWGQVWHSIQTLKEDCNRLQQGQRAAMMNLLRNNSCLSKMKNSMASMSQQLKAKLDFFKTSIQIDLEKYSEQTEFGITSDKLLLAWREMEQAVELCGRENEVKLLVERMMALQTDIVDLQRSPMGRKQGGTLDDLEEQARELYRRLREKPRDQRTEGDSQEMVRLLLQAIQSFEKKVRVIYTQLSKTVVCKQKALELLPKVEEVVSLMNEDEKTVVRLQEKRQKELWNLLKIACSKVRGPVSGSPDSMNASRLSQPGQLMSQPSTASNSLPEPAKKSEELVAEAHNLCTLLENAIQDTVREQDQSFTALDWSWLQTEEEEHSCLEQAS
As to conditions: at 0.1 µM.

Test [9] concerns the target T3, Inhibitor of nuclear factor kappa-B kinase subunit beta (Homo sapiens). As to conditions: at 1 µM.
The target of test [10] is T4, Inhibitor of nuclear factor kappa-B kinase subunit epsilon (Homo sapiens) (UniProt Q14164).
T4 sequence (whole entry): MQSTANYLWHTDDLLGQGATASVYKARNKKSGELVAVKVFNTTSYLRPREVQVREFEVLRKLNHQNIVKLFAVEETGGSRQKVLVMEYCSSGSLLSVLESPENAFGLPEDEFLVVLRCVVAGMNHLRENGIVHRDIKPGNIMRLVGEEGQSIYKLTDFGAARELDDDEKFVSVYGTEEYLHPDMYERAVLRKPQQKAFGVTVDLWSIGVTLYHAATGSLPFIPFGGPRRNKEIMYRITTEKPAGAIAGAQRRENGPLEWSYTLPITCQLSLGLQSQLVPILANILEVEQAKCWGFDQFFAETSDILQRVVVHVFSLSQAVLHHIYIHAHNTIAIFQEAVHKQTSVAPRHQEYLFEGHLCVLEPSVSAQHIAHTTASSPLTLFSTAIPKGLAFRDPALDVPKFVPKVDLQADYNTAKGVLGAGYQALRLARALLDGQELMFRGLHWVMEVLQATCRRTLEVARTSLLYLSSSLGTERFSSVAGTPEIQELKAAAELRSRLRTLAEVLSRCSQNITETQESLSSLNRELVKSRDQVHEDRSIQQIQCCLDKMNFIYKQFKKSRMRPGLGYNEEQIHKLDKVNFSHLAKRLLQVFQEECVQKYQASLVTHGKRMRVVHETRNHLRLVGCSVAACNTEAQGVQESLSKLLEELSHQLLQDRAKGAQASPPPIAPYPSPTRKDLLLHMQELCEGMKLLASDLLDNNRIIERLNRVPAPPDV
To be noted: at 0.1 µM.

In test [11] the target is T4, Inhibitor of nuclear factor kappa-B kinase subunit epsilon (Homo sapiens). As to conditions: at 1 µM.
Test [12] addresses T5, Serine/threonine-protein kinase Nek1 (Homo sapiens) (UniProt Q96PY6).
T5 sequence (whole entry): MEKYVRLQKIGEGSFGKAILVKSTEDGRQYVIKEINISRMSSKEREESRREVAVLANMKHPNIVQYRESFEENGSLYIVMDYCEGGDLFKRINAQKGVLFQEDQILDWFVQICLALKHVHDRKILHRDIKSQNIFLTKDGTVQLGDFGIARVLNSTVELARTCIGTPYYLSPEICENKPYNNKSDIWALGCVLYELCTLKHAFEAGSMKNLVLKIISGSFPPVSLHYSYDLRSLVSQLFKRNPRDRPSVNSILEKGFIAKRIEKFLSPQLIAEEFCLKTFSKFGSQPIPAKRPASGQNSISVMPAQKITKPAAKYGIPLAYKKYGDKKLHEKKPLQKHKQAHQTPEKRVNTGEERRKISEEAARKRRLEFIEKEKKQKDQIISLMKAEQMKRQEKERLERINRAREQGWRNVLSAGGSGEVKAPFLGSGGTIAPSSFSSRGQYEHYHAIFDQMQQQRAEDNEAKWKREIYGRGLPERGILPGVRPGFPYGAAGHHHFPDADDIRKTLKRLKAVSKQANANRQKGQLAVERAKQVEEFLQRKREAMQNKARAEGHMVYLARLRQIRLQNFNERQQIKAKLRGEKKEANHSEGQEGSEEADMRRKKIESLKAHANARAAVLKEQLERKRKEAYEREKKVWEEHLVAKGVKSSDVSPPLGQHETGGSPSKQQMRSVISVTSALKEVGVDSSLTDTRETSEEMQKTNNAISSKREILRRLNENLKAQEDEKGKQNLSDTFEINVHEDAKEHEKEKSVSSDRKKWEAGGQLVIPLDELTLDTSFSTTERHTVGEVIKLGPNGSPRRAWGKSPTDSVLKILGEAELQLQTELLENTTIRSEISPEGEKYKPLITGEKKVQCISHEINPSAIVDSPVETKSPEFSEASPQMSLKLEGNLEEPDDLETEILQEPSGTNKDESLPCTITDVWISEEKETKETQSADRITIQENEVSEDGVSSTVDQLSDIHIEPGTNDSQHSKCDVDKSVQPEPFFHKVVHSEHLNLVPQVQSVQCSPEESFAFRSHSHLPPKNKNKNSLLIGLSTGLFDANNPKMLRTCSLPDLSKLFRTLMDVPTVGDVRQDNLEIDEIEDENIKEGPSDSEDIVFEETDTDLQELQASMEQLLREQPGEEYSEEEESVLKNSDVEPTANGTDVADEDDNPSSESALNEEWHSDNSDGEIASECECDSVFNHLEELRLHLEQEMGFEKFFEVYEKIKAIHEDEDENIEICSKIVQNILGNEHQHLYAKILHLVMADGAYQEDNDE
As to conditions: at 0.1 µM.

Test [13] deals with T5, Serine/threonine-protein kinase Nek1 (Homo sapiens). To be noted: at 1 µM.
In test [14] the target is T6, Serine/threonine-protein kinase Nek2 (Homo sapiens) (UniProt P51955).
T6 sequence (whole entry): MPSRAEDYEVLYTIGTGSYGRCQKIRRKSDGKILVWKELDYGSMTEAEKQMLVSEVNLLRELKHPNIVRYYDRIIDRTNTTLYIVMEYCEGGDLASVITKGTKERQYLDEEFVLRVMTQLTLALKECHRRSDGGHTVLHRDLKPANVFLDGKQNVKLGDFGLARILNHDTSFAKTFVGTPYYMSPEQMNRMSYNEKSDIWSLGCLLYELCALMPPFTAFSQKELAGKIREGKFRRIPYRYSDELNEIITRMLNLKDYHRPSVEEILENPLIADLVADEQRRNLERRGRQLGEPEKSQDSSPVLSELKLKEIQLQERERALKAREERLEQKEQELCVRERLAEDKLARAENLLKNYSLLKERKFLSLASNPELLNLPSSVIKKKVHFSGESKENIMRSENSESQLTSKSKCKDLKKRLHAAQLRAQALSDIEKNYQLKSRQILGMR
To be noted: at 0.1 µM.

The target of test [15] is T6, Serine/threonine-protein kinase Nek2 (Homo sapiens). To be noted: at 1 µM.
Test [16] deals with Serine/threonine-protein kinase Nek6 (Homo sapiens) (UniProt Q9HC98). As to conditions: at 0.1 µM.
For test [17] the target is unchanged. To be noted: at 1 µM.
Test [18] concerns the target Serine/threonine-protein kinase Nek7 (Homo sapiens) (UniProt Q8TDX7). As to conditions: at 0.1 µM.
The target is the same in test [19]. To be noted: at 1 µM.
The target in test [20] is T7, Serine/threonine-protein kinase Nek9 (Homo sapiens) (UniProt Q8TD19).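 Further: reported value is the mean percent inhibition of NEK9.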
T7 sequence (whole entry): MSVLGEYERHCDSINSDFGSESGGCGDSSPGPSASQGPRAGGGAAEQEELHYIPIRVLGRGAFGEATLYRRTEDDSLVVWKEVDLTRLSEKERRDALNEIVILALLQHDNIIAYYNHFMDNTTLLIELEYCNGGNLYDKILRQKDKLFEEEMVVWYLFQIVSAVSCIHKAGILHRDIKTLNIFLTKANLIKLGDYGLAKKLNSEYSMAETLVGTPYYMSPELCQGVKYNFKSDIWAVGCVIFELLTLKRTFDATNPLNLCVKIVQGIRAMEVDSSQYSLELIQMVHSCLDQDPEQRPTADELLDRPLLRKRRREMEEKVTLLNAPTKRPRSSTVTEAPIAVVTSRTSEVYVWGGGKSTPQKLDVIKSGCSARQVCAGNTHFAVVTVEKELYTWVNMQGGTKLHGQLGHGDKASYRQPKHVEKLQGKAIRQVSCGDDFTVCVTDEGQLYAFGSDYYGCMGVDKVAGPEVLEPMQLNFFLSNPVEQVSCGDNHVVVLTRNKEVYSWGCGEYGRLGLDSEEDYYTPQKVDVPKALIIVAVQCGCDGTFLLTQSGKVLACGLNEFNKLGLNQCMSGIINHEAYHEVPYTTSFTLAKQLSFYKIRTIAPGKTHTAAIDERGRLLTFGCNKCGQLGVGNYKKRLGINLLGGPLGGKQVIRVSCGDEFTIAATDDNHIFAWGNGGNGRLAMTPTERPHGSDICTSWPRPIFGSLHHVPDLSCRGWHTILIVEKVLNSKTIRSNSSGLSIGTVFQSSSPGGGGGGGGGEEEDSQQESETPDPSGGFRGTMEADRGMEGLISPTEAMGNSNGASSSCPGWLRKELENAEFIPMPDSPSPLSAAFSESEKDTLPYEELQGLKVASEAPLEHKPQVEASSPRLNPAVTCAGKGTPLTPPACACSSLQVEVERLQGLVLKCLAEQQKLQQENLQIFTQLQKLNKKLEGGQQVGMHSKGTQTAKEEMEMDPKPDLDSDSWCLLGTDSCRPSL
As to conditions: at 0.1 µM.

Serine/threonine-protein kinase Nek6 (Homo sapiens), sequence (Q9HC98 whole entry): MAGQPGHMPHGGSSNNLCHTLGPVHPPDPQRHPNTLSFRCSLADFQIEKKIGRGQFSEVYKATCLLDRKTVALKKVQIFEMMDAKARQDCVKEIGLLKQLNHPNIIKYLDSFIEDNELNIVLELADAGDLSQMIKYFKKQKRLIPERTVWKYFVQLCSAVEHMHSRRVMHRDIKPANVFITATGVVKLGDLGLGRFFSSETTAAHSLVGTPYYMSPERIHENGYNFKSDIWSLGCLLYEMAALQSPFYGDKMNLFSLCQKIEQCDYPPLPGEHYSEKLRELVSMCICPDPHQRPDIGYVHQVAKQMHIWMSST
Casein kinase II subunit alpha (Homo sapiens), sequence (P68400 whole entry, looked up): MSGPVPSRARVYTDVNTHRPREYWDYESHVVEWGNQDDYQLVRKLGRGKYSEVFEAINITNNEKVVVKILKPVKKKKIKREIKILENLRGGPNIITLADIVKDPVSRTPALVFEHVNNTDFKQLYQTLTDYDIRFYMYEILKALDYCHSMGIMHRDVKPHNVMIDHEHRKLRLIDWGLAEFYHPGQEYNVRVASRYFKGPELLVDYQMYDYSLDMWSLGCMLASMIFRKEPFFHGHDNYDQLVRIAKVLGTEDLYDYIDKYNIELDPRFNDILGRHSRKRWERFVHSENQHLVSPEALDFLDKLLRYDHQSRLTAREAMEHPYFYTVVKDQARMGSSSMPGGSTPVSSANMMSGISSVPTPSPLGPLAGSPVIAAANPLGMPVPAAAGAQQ
Serine/threonine-protein kinase Nek7 (Homo sapiens), sequence (Q8TDX7 whole entry, looked up): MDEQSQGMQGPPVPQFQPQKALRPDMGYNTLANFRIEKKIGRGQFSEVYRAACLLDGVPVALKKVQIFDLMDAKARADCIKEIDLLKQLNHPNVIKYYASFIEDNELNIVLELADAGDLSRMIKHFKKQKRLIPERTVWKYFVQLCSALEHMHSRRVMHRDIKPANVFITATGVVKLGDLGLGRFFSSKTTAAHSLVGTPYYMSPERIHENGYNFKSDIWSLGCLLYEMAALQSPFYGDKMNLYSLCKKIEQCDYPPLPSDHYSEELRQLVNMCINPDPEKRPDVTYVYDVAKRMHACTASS
Sphingosine kinase 1 (Homo sapiens), sequence (Q9NYA1 whole entry): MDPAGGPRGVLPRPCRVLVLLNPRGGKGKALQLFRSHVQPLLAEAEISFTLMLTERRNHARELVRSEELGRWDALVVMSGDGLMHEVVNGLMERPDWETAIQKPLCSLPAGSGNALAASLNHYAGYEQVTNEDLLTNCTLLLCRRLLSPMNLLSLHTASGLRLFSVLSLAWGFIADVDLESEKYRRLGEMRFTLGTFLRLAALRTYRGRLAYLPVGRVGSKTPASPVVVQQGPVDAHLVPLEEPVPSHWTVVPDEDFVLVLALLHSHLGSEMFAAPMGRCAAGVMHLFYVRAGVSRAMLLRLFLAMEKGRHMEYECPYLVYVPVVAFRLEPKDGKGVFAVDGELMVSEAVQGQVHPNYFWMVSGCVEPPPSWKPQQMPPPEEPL

`O=C(Nc1n[nH]c2cc(-c3ccccc3)ccc12)C1CC1`: the inhibition – broadly, the relative decrease from the control value, in per cent – in test [1] was 0.1%; in [2], -1.1%; in [3] it was -0.92%; in [4] it was 1.99%; in test [5], 6.38%; in test [6] it was 2.61%. Besides, the inhibition in [7] worked out at 7.25%; in test [8], 5.63%; in [9], 3.54%; in test [10] it was 4.3%; in test [11], 4.27%; in test [12] it was 1.53%. Also, the inhibition in test [13] was 3.2%; in test [14], 5.82%; in test [15], 6.37%; in test [16], 0.8%; in [17], -0.52%; in test [18], 5.67%. In addition, the inhibition in [19] came out at 3.1%; in [20], 4.27%.
